# Measurements from PubChem BioAssay.
# Activity calls are given as the source filed them.
# Experiments:
# [1] = tested on: PRMT1 (protein arginine N-methyltransferase 1); assay: PRMT1 binders on small-molecule microarrays, primary screen, biochemical, small-molecule microarray, 635 nm fluorescence (AID 1088); details: small-molecule microarray binding, higher = more signal;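 note: binding of Prmt1 protein to compounds spotted on small-molecule microarray slides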
# [2] = yeast growth modulation, basal conditions, primary screen, YJM789 clinical isolate, OD600, 24 h (AID 1089);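 note: growth of clinical yeast isolate S. cerevisiae YJM 789 seeded 1000 cells per well; test concentration not given here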; details: S. cerevisiae YJM789 growth, higher = more signal, called active from +8 up or from −8 down
# [3] = fission yeast growth modulation, primary screen, strain 972, OD600, 24 h, no modulator (AID 1090);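 note: basal condition with compound alone and no growth modifier present; test concentration not given here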; details: S. pombe 972 growth, higher = more signal, called active from +8 up or from −8 down
# [4] = S. cerevisiae growth modulation with rapamycin, primary screen, strain BY4716, OD600, 96 h (AID 1091); details: higher = more signal, called active from +8 up or from −8 down; note: test concentration not given here
# [5] = biological target: Torsin-1A-interacting protein 2 (Homo sapiens) (UniProt Q8NFQ8); assay: LULL1 binders on small-molecule microarray, primary screen, cell lysate, human LULL1 lysate, 635/667 nm fluorescence (AID 1092); details: hLULL1 lysate binding, 635 nm fluorescence, higher = more signal;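 note: probe is lysate of COS7 cells overexpressing human LULL1; score merges per-feature 667 nm fluorescence with signal-to-noise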
# Torsin-1A-interacting protein 2 (Homo sapiens), sequence (Q8NFQ8 whole entry, looked up): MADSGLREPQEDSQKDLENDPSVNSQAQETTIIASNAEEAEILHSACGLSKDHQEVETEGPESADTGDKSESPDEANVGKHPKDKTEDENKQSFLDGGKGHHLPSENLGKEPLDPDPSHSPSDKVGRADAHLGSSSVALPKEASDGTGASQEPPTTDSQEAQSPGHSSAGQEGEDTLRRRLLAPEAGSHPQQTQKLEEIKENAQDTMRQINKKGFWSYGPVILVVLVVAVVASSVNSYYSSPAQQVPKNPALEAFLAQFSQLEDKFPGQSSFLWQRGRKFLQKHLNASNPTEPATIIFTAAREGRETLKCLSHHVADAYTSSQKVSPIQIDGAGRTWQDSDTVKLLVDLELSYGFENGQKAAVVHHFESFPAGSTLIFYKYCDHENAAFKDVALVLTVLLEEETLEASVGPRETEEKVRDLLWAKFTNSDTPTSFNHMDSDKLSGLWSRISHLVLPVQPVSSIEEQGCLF
# [6] = E. coli growth modulation, two-sided OD650, primary screen, E. coli filamentation project, strain DRC41, 24 h (AID 1093); details: OD650, 24 h, higher = more signal, called active from +8 up or from −8 down;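 note: MC1000 strain lacking acrAB efflux and sulA so SOS filamentation is blocked; test concentration not given here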
# [7] = small-molecule microarray binders of probe aLefty2, primary screen, biochemical, biotinylated probe, 635/667 nm fluorescence (AID 1094); details: higher = more signal;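 note: score merges spot fluorescence near 667 nm with spot signal-to-noise ratio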
# [8] = tested on: Noggin (protein binding on small-molecule microarray); assay: Noggin binders on small-molecule microarray, primary screen, biochemical, 635/667 nm fluorescence (AID 1095); details: 635 nm fluorescence, higher = more signal;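 note: score merges 667 nm feature fluorescence with signal to noise over triplicate slides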
# [9] = biological target: Neurogenic locus notch homolog protein 3 (Homo sapiens) (UniProt Q9UM47); assay: NOTCH3 binders on small-molecule microarray, primary screen, biochemical, 635/667 nm fluorescence (AID 1096); details: NOTCH3 binding, 635 nm fluorescence, higher = more signal
# Neurogenic locus notch homolog protein 3 (Homo sapiens), sequence (Q9UM47 whole entry, looked up): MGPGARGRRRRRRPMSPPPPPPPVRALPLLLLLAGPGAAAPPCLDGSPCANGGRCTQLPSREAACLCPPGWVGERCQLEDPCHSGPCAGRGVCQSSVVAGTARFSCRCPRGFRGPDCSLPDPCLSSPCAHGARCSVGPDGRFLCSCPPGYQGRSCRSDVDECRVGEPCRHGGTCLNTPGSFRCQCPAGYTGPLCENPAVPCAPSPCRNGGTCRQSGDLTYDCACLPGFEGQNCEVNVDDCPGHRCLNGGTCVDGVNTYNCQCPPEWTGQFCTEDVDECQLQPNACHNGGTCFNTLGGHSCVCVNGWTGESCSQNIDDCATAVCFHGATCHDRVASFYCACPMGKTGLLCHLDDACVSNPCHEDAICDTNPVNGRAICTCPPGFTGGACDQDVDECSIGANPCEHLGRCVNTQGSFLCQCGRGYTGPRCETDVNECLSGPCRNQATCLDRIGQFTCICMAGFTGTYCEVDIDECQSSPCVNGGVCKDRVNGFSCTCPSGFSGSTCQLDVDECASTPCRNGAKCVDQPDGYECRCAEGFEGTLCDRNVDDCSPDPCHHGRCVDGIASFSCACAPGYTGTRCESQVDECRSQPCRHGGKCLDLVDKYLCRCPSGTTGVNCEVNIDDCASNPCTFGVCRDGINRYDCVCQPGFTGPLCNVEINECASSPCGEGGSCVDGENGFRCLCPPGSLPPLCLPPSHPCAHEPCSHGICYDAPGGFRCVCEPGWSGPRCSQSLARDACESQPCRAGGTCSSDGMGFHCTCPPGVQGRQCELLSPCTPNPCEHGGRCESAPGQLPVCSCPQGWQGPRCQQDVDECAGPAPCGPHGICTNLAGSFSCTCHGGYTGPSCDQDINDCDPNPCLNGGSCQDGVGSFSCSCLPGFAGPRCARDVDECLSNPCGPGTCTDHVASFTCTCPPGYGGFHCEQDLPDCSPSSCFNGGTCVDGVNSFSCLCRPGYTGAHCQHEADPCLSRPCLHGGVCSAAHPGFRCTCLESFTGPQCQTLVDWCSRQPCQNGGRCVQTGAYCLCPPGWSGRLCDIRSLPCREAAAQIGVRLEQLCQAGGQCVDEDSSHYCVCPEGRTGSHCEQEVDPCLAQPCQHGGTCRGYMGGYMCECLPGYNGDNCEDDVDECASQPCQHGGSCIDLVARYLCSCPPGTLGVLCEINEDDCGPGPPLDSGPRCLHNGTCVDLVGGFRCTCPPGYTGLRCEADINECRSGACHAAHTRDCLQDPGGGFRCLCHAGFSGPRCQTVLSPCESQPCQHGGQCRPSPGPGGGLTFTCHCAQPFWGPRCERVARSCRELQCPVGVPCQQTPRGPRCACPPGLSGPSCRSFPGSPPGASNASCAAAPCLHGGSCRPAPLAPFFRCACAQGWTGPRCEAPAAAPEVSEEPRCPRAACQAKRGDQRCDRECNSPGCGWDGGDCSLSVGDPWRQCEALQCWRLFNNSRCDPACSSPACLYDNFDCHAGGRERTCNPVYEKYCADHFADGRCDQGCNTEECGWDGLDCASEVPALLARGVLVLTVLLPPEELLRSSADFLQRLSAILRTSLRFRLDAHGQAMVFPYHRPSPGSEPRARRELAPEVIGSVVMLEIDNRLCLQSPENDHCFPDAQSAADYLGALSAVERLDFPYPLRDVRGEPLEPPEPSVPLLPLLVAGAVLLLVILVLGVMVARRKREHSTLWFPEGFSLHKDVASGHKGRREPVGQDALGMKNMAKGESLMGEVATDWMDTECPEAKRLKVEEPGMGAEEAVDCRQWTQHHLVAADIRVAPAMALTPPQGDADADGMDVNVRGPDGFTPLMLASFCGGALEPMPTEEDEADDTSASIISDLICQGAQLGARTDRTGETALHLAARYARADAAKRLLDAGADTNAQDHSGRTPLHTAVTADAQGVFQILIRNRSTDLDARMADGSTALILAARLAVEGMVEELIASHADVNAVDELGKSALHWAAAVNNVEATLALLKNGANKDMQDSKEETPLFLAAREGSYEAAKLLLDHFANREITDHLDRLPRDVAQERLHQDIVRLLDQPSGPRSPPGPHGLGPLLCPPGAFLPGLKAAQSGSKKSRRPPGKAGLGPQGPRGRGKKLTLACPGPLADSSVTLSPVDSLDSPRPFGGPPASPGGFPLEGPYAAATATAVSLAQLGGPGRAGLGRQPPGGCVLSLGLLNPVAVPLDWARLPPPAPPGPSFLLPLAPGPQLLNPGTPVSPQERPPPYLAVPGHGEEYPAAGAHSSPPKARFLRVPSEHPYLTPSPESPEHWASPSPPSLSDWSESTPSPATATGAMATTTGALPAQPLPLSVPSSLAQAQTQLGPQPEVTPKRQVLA
# [10] = small-molecule microarray binders of probe aEGFR, primary screen, biochemical, biotinylated probe, 635/667 nm fluorescence (AID 1097); details: higher = more signal;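 note: probe is a biotinylated anti-EGFR antibody binding compounds printed on slides; score combines fluorescence near 667 nm and signal to noise of each spot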
# [11] = tested on: Plasmodium falciparum Sir2 (PF13_0152, Sir2A); assay: pfSir2 binders on small-molecule microarrays, primary screen, biochemical, small-molecule microarray, 635 nm fluorescence (AID 1098); details: small-molecule microarray binding, fluorescence 635 nm; higher = more signal;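 note: score merges spot fluorescence intensity with its signal-to-noise ratio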
# [12] = small-molecule microarray binders of probe aDKK1, primary screen, biochemical, biotinylated probe, 635/667 nm fluorescence (AID 1099); details: higher = more signal;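 note: score merges 667nm spot fluorescence with signal to noise across triplicate slides; reference of the scale not given here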
# [13] = small-molecule microarray binders of probe aCHRDL2, primary screen, biochemical, biotinylated probe, 635/667 nm fluorescence (AID 1100); details: higher = more signal
# [14] = splicing luciferase reporter signal modulators, primary screen, spliceosome inhibition project, cell-based, HEK293, splice +/- reporter (AID 1101); details: luminescence, 24 h, higher = more signal, called active from +8 up or from −8 down;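 note: HEK293 cells carrying a splicing-competent luciferase reporter gene; test concentration not given here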
# [15] = biological target: Fibroblast growth factor 10 (Homo sapiens) (UniProt O15520); assay: FGF10 binders on small-molecule microarrays, primary screen, biochemical, small-molecule microarray, 635 nm fluorescence (AID 1102); details: FGF10 binding, fluorescence 635 nm, higher = more signal
# Fibroblast growth factor 10 (Homo sapiens), sequence (O15520 whole entry, looked up): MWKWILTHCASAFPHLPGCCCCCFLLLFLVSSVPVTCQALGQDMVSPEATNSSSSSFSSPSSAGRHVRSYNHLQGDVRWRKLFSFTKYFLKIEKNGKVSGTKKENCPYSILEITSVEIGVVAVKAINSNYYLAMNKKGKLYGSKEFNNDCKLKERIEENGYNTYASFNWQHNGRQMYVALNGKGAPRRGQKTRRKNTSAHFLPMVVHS
# [16] = tested on: glycogen synthase kinase-3 (GSK3A per assay name; protocol says GSK3B); assay: GSK3 binders on small-molecule microarrays, primary screen, biochemical, small-molecule microarray, 635 nm fluorescence, GSK3A (AID 1103); details: small-molecule microarray binding, fluorescence 635 nm; higher = more signal; note: the record names both GSK3A and GSK3B
# [17] = biological target: Epidermal growth factor receptor (Homo sapiens) (UniProt P00533); assay: EGFR binders on small-molecule microarrays, primary screen, biochemical, small-molecule microarray, 635 nm fluorescence (AID 1104); details: EGFR binding, higher = more signal;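 note: score merges 667 nm emission intensity with spot signal to noise over triplicate slides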
# Epidermal growth factor receptor (Homo sapiens), sequence (P00533 whole entry, looked up): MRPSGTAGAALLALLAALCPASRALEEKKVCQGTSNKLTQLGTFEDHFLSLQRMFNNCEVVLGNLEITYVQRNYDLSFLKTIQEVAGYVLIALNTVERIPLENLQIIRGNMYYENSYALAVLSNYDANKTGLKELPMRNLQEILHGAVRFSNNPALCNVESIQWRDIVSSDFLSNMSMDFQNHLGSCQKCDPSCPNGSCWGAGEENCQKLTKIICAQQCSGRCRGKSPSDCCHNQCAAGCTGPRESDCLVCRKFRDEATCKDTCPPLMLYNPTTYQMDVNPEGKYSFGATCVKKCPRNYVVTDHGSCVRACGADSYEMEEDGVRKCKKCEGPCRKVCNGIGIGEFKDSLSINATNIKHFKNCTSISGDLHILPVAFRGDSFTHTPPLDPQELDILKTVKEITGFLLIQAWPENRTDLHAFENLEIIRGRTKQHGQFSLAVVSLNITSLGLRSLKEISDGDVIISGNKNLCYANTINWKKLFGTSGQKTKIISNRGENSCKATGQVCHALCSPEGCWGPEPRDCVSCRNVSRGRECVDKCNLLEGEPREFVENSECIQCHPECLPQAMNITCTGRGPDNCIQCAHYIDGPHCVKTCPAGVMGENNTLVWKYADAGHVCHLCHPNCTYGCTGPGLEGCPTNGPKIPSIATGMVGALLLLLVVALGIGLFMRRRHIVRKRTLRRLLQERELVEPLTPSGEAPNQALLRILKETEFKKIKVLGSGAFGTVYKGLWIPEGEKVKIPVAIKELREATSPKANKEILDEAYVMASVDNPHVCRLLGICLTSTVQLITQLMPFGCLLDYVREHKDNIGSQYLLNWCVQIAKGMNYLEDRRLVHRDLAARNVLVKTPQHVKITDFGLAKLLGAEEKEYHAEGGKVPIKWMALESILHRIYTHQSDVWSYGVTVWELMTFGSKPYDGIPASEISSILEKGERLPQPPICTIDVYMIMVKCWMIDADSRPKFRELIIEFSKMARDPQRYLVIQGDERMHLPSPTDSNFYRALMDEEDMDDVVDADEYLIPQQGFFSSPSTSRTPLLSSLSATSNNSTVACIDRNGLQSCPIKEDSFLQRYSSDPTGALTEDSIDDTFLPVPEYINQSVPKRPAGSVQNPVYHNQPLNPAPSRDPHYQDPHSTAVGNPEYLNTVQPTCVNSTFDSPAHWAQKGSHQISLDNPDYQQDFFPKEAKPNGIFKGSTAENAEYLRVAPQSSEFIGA
# [18] = biological target: Follistatin-related protein 3 (Homo sapiens) (UniProt O95633); assay: FSTL3 binders on small-molecule microarrays, primary screen, biochemical, small-molecule microarray, 635 nm fluorescence (AID 1105); details: FSTL3 binding, higher = more signal;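 note: score merges emission near 667 nm and signal to noise per printed spot across three slides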
# Follistatin-related protein 3 (Homo sapiens), sequence (O95633 whole entry, looked up): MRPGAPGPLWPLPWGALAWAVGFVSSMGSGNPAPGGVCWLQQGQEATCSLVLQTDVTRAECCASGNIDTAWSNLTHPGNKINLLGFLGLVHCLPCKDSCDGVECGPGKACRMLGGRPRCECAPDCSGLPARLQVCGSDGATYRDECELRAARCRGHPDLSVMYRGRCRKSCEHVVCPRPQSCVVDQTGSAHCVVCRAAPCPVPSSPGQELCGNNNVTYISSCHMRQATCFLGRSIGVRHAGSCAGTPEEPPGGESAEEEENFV
# [19] = biological target: Dickkopf-related protein 1 (Homo sapiens) (UniProt O94907); assay: DKK1 binders on small-molecule microarrays, primary screen, biochemical, small-molecule microarray, 635 nm fluorescence scan (AID 1106); details: DKK1 binding, higher = more signal;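 note: score merges emission near 667 nm with signal to noise over three replicate slides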
# Dickkopf-related protein 1 (Homo sapiens), sequence (O94907 whole entry, looked up): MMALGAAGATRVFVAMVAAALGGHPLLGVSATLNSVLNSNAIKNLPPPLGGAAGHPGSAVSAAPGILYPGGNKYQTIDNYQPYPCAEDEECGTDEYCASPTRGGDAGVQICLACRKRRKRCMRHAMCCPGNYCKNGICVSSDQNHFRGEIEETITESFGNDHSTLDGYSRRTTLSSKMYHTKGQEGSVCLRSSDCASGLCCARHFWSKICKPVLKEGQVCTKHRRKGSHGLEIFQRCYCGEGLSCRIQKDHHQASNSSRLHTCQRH
# [20] = tested on: Inhibin beta A chain (activin A); assay: INHBA (activin A) binders on microarrays, primary screen, biochemical, small-molecule microarray, 635 nm fluorescence scan (AID 1107); details: small-molecule microarray binding, higher = more signal;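 note: mouse activin A protein probed at 4.33 µg/mL on printed slides; score merges bound-protein fluorescence near 667 nm with spot signal-to-noise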
SMILES,composite z-score [1],z-score [2],z-score [3],z-score [4],composite z-score [5],z-score [6],composite z-score [7],composite z-score [8],composite z-score [9],composite z-score [10],composite z-score [11],composite z-score [12],composite z-score [13],z-score [14],composite z-score [15],composite z-score [16],composite z-score [17],composite z-score [18],composite z-score [19],composite z-score [20]
COCCOC(=O)N1C(=O)[C@@]2(c3cc(C#CCCO)ccc31)[C@H](c1ccc(O)cc1)N1[C@H](c3ccccc3)[C@H](c3ccccc3)OC(=O)[C@H]1[C@@H]2C(=O)Nc1nc2ccccc2s1,1.55,-0.123 (inactive),-0.239 (inactive),0.691 (inactive),2.84,1.74 (inactive),-0.0283,1.39,1.09,0.0082,0.762,-0.0965,-0.148,-1.13 (inactive),1.33,1.32,0.562,1.44,0.685,0.364
COC(=O)Cn1c(C(=O)N2CCCC2)cc2c1C[C@H]1CN(C(=O)c3ccccc3)[C@@](Cc3ccccc3)(C(=O)OC)[C@@H]21,-0.257,0.316 (inactive),1.23 (inactive),0.651 (inactive),2.52,0.214 (inactive),0.302,-0.455,0.74,0.168,0.473,0.789,1.09,0.309 (inactive),0.0175,-0.838,-0.282,0.105,-0.837,0.632
CCCC=C(CCC)[C@@H](NS(=O)(=O)c1cccc(C(F)(F)F)c1)c1ccc(C(=O)OC)cc1,0.133,0.483 (inactive),0.441 (inactive),-0.182 (inactive),0.468,-0.228 (inactive),1.06,1.3,0.0083,0.912,0.935,1.55,1.06,-0.489 (inactive),-0.67,0.37,-1.1,-0.271,-0.553,-0.507
CC(c1ccccc1)C(O)C1C=CC2C(=O)N(C)C(=O)C2N1N(c1ccccc1)c1ccccc1 (stereo not given),0.396,0.414 (inactive),0.184 (inactive),1.27 (inactive),1.65,-1.1 (inactive),0.424,-0.959,0.363,-0.0322,0.0872,1.01,1.2,1.05 (inactive),0.234,0.187,-0.451,0.0656,-0.623,1.41
Cc1ccc(S[C@]2(C(=O)NC(C)C)CC(=O)N(Cc3cc(C(F)(F)F)cc(C(F)(F)F)c3)[C@@H]2c2ccc(CO)cc2I)cc1,1.26,-0.698 (inactive),-2.47 (inactive),1.2 (inactive),2.04,0.715 (inactive),-0.0544,-0.147,-0.513,-0.317,-0.602,0.0628,0.892,-0.181 (inactive),-0.816,-0.504,-1.36,-0.923,-1.27,-0.748
N#Cc1ccc(NN2C(C(O)CCc3ccccc3)C=CC3C(=O)N(c4ccccc4)C(=O)C32)cc1 (stereo not given),0.212,-1.53 (inactive),0.222 (inactive),1.13 (inactive),3.01,-1.11 (inactive),0.25,-0.172,1.13,0.35,0.712,1.18,1.11,-0.474 (inactive),0.25,0.767,-0.164,0.228,0.0048,1.02
CC(=O)NCCCC[C@@H]1NC(=O)[C@@H]2C[C@H](C(=O)NCCCCCNC(=O)CS)[C@H](c3ccc(O)cc3)N2C1=O,0.483,-2.05 (inactive),-1.83 (inactive),-1.55 (inactive),-0.0471,2.99 (inactive),-0.149,1.11,0.108,-0.212,1.45,-0.384,0.292,-1.88 (inactive),-0.282,-0.631,-0.817,-0.781,0.527,0.247
O=C1O[C@H](c2ccccc2)[C@H](c2ccccc2)N2[C@H]1[C@@H](C(=O)Nc1nc3ccccc3s1)[C@]1(C(=O)Nc3ccc(C#CC4(O)CCCCCC4)cc31)[C@H]2c1ccc(O)cc1,1.54,-0.0416 (inactive),-0.265 (inactive),0.439 (inactive),3.08,-0.616 (inactive),0.11,1.59,1.09,-0.0214,1.53,0.0991,-0.0778,-0.493 (inactive),1.13,1.27,0.556,0.976,0.413,0.357
COC(=O)c1ccc(C#CC(NP(=O)(c2ccccc2)c2ccccc2)c2ccccc2)cc1 (stereo not given),-0.362,-0.664 (inactive),-11.5 (active),1.25 (inactive),3.14,0.0037 (inactive),0.594,-0.0434,1.05,0.093,-0.179,1.2,1.38,5.42 (inactive),0.847,-0.245,1.77,1.7,0.567,1.76
COc1cc(CO)cc(I)c1O[C@H]1C=C(C(=O)NCCO)C[C@@H](N(CC2CCCCC2)C(=O)c2cc3ccccc3oc2=O)[C@@H]1O,-0.449,0.411 (inactive),-0.858 (inactive),-0.393 (inactive),0.0986,2.1 (inactive),-0.186,0.606,-0.0481,-0.0656,-0.375,-0.34,-0.293,-0.00607 (inactive),0.975,0.0996,0.6,0.797,0.174,0.14
